Screening results: PubChem BioAssay, National Center for Advancing Translational Sciences (NCATS)
Pol kappa inh: qHTS for Inhibitors of Polymerase Kappa; purified Pol kappa, fluorescent DNA synthesis assay, 10 min; Potency, µM (highest dose often 107 µM), inactives show top-dose activity, negative = inhibition, hits mostly inhibitors; 400,000 tested, 0.53% active; AID 588579, 2011; further: on the % scale 0 is the no-effect control and ±100 the full control effect
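Pol kappa 10 nM + cpd, 15 min RT; start w/ substrate 50 nM final; fluorescence kinetic read, 0 and 10 min. Neg ctrl: buffer, no enzyme.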
POLH inh: qHTS for Inhibitors of Polymerase Eta. recombinant Pol eta, fluorescent DNA replication assay. Potency, µM (highest dose often 114 µM), for the others: at the highest dose activity change, negative = inhibition, usual class: inhibitors. 390,000 tested, 1.2% active. AID 588591, 2011; further: on the % scale 0 is the no-effect control and ±100 the full control effect
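Fluorescent replication assay: 50 nM final substrate added after a 15 min room-temperature compound preincubation with 10 nM enzyme. Signal taken at 0 min and again at 10 min.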
TDP1 inh: qHTS Assay for Inhibitors of Tyrosyl-DNA Phosphodiesterase (TDP1) | Tyrosyl-DNA phosphodiesterase 1 (Homo sapiens), Q9NUW8 | recombinant TDP1, AlphaScreen DNA substrate cleavage | Potency, µM (series often up to 130 µM), without a hit: at the top dose activity change, negative = inhibition, most hits filed as inhibitors | 350,000 tested, 0.28% active | AID 485290, 2010; further: on the % scale 0 is the no-effect control and ±100 the full control effect; nearly all actives have a fitted effect of over 40% in size
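Steps: enzyme plus compound, 15 min RT; add biotin/phosphotyrosine-FITC oligonucleotide (15 nM final), react 5 min; add donor/acceptor beads (10 ug/ml final), 10 min; read AlphaScreen. Tdp1 at 1 nM final.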
Pol iota inh: qHTS for Inhibitors of Polymerase Iota | Pol iota fluorescent replication assay, 10 min | Potency, µM (highest dose often 115 µM), for the others: at the highest dose activity, negative = inhibition, usual class: inhibitors | 390,000 tested, 1% active | AID 588590, 2011
Target sequence (Q9UNA4 whole entry, looked up): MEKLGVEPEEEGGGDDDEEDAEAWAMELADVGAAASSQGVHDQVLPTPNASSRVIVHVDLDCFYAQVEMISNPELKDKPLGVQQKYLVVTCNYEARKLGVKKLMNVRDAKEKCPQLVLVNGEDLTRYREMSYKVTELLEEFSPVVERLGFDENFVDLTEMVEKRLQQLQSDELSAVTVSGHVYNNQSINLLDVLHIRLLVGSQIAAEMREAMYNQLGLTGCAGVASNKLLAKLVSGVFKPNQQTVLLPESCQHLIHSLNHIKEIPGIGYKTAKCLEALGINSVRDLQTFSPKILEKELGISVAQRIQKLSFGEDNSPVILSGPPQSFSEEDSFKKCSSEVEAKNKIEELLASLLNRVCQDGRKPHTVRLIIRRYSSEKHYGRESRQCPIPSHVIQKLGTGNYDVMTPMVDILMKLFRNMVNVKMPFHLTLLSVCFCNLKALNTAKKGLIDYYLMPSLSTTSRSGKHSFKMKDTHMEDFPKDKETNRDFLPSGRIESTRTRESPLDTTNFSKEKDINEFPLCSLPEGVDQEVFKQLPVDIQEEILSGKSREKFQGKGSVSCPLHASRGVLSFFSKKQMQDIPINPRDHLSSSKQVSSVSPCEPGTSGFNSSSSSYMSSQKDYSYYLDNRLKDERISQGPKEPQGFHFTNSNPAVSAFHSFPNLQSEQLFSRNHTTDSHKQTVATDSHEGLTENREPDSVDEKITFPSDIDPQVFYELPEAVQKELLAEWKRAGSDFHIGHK
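Pol iota at 10 nM preincubated 15 min with compounds at room temperature; reaction started with fluorescent substrate, 50 nM final. Fluorescence read kinetically at 0 and 10 min; buffer-only wells as negative control.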
Pol beta inh: qHTS Assay for Inhibitors of DNA Polymerase Beta. P06746. Pol beta primer extension/strand displacement, fluorescence kinetic. Potency, µM (series often up to 114 µM), inactives show top-dose activity change, negative = inhibition, usual class: inhibitors. 340,000 tested, 1.3% active; further: on the % scale 0 is the no-effect control and ±100 the full control effect
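Pol beta (10 nM) and compounds were preincubated 15 min at room temperature, then 50 nM substrate (final) started primer extension/strand displacement. Reads were taken at 0 and 10 min; concentration-response data were fitted to a four-parameter Hill equation.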
FEN1 inhibitor: qHTS Assay for the Inhibitors of Human Flap endonuclease 1 (FEN1); P39748; Recombinant FEN1 flap cleavage, fluorescence, 15 min; Potency, µM (titrated, usually from 114 µM), for inactives: top-dose activity change, negative = inhibition, most hits filed as inhibitors; 390,000 tested, 0.35% active; AID 588795, 2011; further: on the % scale 0 is the no-effect control and ±100 the full control effect; nearly all actives have a fitted effect of over 65% in size
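FEN1 at 10 nM preincubated with compounds 15 min at room temperature, then flap DNA substrate added at 50 nM final. Signal read at 0 and 15 min; concentration-response fitted with four-parameter Hill equation.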
* marks the source's active call; other numbers are inactive results; ? = inconclusive; . = no result shown; ! = a repeat was not active; [ ] = another dose, or the depositor's remark. Only some compounds are listed: those with a hit (about 2.4% of all), similar ones and a draw of the others. The call rests on the fitted dose curve; in most records, active means well fitted curve in the direction sought with a large enough effect; inconclusive means small, poorly fitted or top-dose-only effect, or another doubt; inactive means no such curve, though single readings can be large; an effect the other way counts as inactive or inconclusive. Potency means the concentration at half of the fitted maximal effect.

SMILES	Pol kappa inh	POLH inh	TDP1 inh	Pol iota inh	Pol beta inh	FEN1 inhibitor
CC(C)N1C(=O)S/C(=C/c2ccccc2OCc2ccc(C(=O)O)cc2)C1=O	?	89µM*	2%	?	1%	?
COc1ccccc1NC(=O)COc1ccc(/C=N/NC(=O)CSCc2cc(C)cc(C)c2)cc1	-7%	?	3%	-1%	20%	15%
CCCCCN(CCCCC)C(=O)[C@H](CCC(=O)O)NC(=O)[C@H](Cc1ccc(OP(=O)(O)O)cc1)NC(C)=O	-14%[12 µM]	.	10%	.	.	.
Cn1c(SCc2nc3ccccc3[nH]2)nnc1-c1cccnc1	-8%	-18%	4%	19%	12%	6%
CC(=O)Nc1nc2cc(C(N)=O)ccc2s1	9%	-10%	0%	20%	.	-3%
CNC(=O)C1CCC(Cn2c(=O)c3sccc3n(CC(=O)N3CCCC3)c2=O)CC1 (stereo unspecified)	-27%	-13%	6%	3%	-1%	13%
CN1C2C=C3C(C#N)=C(N)C(C#N)(C#N)[C@@H](c4cccc(F)c4)[C@@H]3C1CC2 (stereo partly specified)	-7%	-11%	9%	20µM*	44%	-2%
Cc1ccc(-c2nnc(Nc3cccc(O)c3)c3ccccc23)cc1S(=O)(=O)NCCO	-24%	?	4%	17%	1%	-21%
CCc1ccc(NC(=O)C2=C(C)C(=O)OC23CCCCC3)cc1	-3%	.	3%	23%	28%	4%
CCCN1Cc2cccc(C(=O)Nc3ccc4c(c3)OCO4)c2C1=O	-21%	1%	4%	12%	1%	?
COc1ccc(C(=O)Nc2nc3ccccc3[nH]2)cc1	7%	-14%	9%	22%	46%	-4%
CCCCN(CC)C(=O)c1cc2c(=O)n3ccccc3nc2n1C	-28%	-12%	1%	-25%	45µM*	0%
Cc1ccc(NC(=O)CN2C(=O)S/C(=C\c3cc(C)n(-c4ccc(C(=O)O)cc4)c3C)C2=O)cc1	-5%	79µM*	-10%	?	79µM*	?
Cc1cccc(NC(=O)CNC(=O)Cn2ncc(Cl)c(Cl)c2=O)c1C	?	4µM*	14µM*	16µM*	.	-9%
O=C(O)CCC(=O)Nc1sc2c(c1C(=O)Nc1ccccc1)CCCCC2	-27%	89µM*!	3%	30%	?	-13%
CC(/C=C\c1ccccc1)=C/C(=O)O	3%	-6%	1%	136%	-6%	4%
O=C(/C=C/c1ccc(O)c(O)c1)c1ccc(O[C@@H]2O[C@H](CO)[C@@H](O)[C@H](O)[C@H]2O)c(O)c1O	0.19µM*	.	.	.	.	.
CN(C)/C=C/C(=O)c1ccc2noc(-c3ccccc3)c2c1	-18%	?	.	79µM*	?	-10%
Cc1nc(C)c(-c2ccc(SCC(=O)Nc3cccc(F)c3)nn2)s1	-6%	-9%	4%	-11%	-9%	3%
N#Cc1c2c(c(-c3ccco3)[nH]c1=O)CCCC2	?	-6%	-10%	28µM*	2%	4%
O=C(/C=C/c1ccccc1)c1ccccc1	-19%	?	6%	22µM*	46%	-13%
O=C(COc1c(Br)cc(Br)c2cccnc12)Nc1ccccc1F	-30%	?	5%	-27%	4.5µM*	-4%
O=c1c2ccccc2sn1-c1ccc(Cl)c(S(=O)(=O)N2CCOCC2)c1	-14%	.	2%	79µM*	.	?
CCS(=O)(=O)Nc1cc2c3c(c1)CCN3C(=O)CC2	79µM*	-15%	.	25µM*	7%	-17%
Nc1ccc(N2CCOCC2)c2nonc12	-1%	79µM*	3%	?	?	?
SMILES	Pol kappa inh	POLH inh	TDP1 inh	Pol iota inh	Pol beta inh	FEN1 inhibitor
COc1ccc(/C=C2\SC(=S)N(c3cccnc3)C2=O)cc1	-8%	-20%	4%	21%	-7%	20%
CN(CCO)c1nc(N)c2c(N)nc3c(c2c1C#N)CC(=O)N3C1CCCC1	.	.	9%	.	25%	.
O=c1c(O)c(-c2ccc(O)c(O)c2)oc2c(OC[C@@H]3O[C@@H](O)[C@@H](O)[C@H](O)[C@H]3O)c(O)cc(O)c12	0.32µM*	.	.	.	.	.
COC(=O)c1ccc(C(=O)OC)c(NC(=O)CSc2n[nH]c(N)n2)c1	0%	-11%	1%	47%	.	12%
O=C(COC(=O)c1cc(S(=O)(=O)N2CCOCC2)ccc1Cl)NCc1ccco1	-13%	-14%	1%	7%	.	-2%
COc1ccc(OCCCCc2c(C)n[nH]c2C)cc1	3%	10%	.	79µM*	.	-19%
O=C(CSc1ncc(-c2ccccc2)nn1)NCc1ccco1	-5%	-24%	-1%	?	28µM*	1%
COc1ccc(NC(=O)c2ccc3c(c2)nnn3C2CCCC2)cc1Cl	-11%	-10%	3%	1%	5%	17%
O=C(Nc1cccc(C(F)(F)F)c1)N1CC2CCCN2c2ccccc21 (stereo unspecified)	?	-5%	8%	-9%	-1%	-10%
CCN(c1ccc(F)cc1)S(=O)(=O)c1ccc2[nH]cc(C(=O)NCCCN3CCOCC3)c(=O)c2c1	-2%	-19%	-3%	45%	1%	-2%
Cc1ccc(S/C=C\C(=O)c2ccccc2)cc1	-23%	-14%	-2%	79µM*	21%	-8%
CCCN1CNc2c(c(=O)[nH]c(=S)n2CCc2cccc(C)c2C)C1	3%	.	1%	15%	.	-23%
O=C(CSc1ncnc2scc(-c3ccccc3)c12)N1CCN(Cc2ccc3c(c2)OCO3)CC1	-18%	?	8%	?	16µM*	0%
Nn1c(SCC(=O)Nc2cc(C(F)(F)F)ccc2Cl)nncc1=O	?	?	-6%	79µM*	5%	-4%
CN(C)c1ccc(/C=C2/CCCc3c2nc2ccccc2c3C(=O)O)cc1	79µM*	.	.	?	.	?
Cc1ccc(S(=O)(=O)N2CCOCC2)cc1NC(=O)COC(=O)COc1ccc(C#N)cc1	.	-1%	.	.	.	.
COc1ccc(NC(=O)C2CCCN(S(=O)(=O)c3cccs3)C2)cc1OC (stereo unspecified)	-2%[60.1 µM]	-3%	3%	-10%	0%	-1%
